AI-2 QS mod – modulates the Vibrio harveyi AI-2 quorum sensing system; actives 0.4% (n = 300,000); Vibrio harveyi JMH597 AI-2 luminescence/OD600 ratio, 9 h; active compounds read low; strain lacks LuxN and CqsS sensors; 0 = neutral-control median; activity change, % at 7.5 µM; AID 2094; in the data active means activity change below about -75%, passing the limit was not always enough;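 further: luminescence divided by OD600 gain over 9 h not by final OD600 alone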
V-ATPase pH – alters yeast V-ATPase proton transport; S. cerevisiae, pHLuorin cytosolic pH fluorescence; response, % at 10 µM; actives 0.37% (n = 350,000); in the data active means response mostly above about 7.3%, no sharp cut-off; inactive means mostly below about 5.4%; further: actives read high
ATG4B inhibitor – inhibitors of human ATG4B cysteine protease | Q9Y4P1 | ATG4B cleavage of LC3-PLA2, NBD-HPC fluorescence, 1 h | inhibition, % at 8.33 µM | actives 0.51% (n = 340,000); in the data active means inhibition above about 40%
Target sequence (Q9Y4P1 whole entry, looked up): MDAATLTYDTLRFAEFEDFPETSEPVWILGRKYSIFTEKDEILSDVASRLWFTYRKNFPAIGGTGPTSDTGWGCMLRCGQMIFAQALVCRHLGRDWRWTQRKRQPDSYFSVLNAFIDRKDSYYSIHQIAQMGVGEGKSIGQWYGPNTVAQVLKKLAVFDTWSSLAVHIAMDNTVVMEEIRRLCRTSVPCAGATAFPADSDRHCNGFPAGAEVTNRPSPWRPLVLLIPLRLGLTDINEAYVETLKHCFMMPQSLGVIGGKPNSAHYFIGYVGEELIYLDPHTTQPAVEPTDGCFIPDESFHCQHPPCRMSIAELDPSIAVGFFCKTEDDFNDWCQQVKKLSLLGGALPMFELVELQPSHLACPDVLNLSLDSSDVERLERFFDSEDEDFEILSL
Efflux pump mplx – inhibitors of Candida antifungal efflux pumps expressed in yeast; AID 485275; S. cerevisiae Candida pump triplex, Nile Red efflux; inhibition, % at 10 µM; actives 0.44% (n = 330,000);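 active means plate passing quality check with inhibition over a set limit, or well fluorescence over plate mean plus 4 SD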;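 further: Nile Red retained in pooled yeast measured as flow cytometry median fluorescence; 0% = buffer negative control and 100% = Enniatin B positive control; higher means more Nile Red kept so more efflux inhibition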
Mot1-301 SUMO – SUMOylation pathway inhibition by Mot1-301 growth rescue; S. cerevisiae Mot1-301 growth rescue, ATP luminescence, 38.5C; percent above DMSO median, 100 means doubled; growth rescue, % at 18.8 µM; actives 1% (n = 320,000);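 active means every valid replicate shows activation above 250% relative to neutral control wells; inactive means the rest, any valid replicate at or below 250%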;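 further: OY570 slx delta 5 strain wells were the positive control but not used for scaling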
ATG4B confirm – ATG4B (human) inhibition, single-dose confirmed. inhibition, % at 8.33 µM. shares compounds with ATG4B inhibitor. ATG4B protease fluorescent substrate cleavage assay. actives 92% (n = 320); in the data active means inhibition above about 39%
PLA2 counter – inhibits human PLA2, flagging false ATG4B inhibitors; purified PLA2, NBD-C6-HPC fluorescence, 45 min; inhibition, % at 8.33 µM; actives 66% (n = 1,600); shares compounds with ATG4B inhibitor; in the data active means inhibition above about 50%
Target sequence (P04054 whole entry, looked up): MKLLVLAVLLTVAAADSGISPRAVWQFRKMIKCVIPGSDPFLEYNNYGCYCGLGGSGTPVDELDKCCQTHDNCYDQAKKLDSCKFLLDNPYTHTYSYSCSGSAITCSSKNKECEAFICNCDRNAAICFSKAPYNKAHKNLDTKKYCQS
* marks the source's active call; other numbers are inactive results. This is a sample that favours compounds with a hit; in the whole collection about 2.5% have one here.

How did CC(C)NC(=O)Cn1cc(S(=O)(=O)N2CCCC2)c(S(=O)(=O)N2CCCC2)c1 do in these assays?
AI-2 QS mod: 20.2; V-ATPase pH: 3.6; ATG4B inhibitor: 6.6; Efflux pump mplx: -0.1; Mot1-301 SUMO: 21.5

Results for Cc1ccc(OCC(=O)N/N=C\c2cn(Cc3ccccc3)c3ccccc23)cc1C ?
AI-2 QS mod: 17.5; V-ATPase pH: 3.9; ATG4B inhibitor: 42.7*; Efflux pump mplx: 0.5; Mot1-301 SUMO: -10.8; PLA2 counter: 10.2

How did O=C(CN1C(=O)C2CC=CCC2C1=O)Nc1nc(-c2ccc(F)c(F)c2)cs1 (configuration not stated) do in these assays?
V-ATPase pH: -4.4; ATG4B inhibitor: -13.3; Efflux pump mplx: -0.3; Mot1-301 SUMO: 25.1

What do the screens show for `CCOC(=O)c1cc2sccc2n1CC(=O)N1CCCC1`?
AI-2 QS mod: 17.8; V-ATPase pH: -2.1; ATG4B inhibitor: -14.6; Efflux pump mplx: 0.0; Mot1-301 SUMO: 104.4

What do the screens show for `CC(=O)c1c(C)n(-c2ccccc2)c2ccc(OCC(N)=O)cc12`?
AI-2 QS mod: 10.4; V-ATPase pH: -1.8; ATG4B inhibitor: 46.8*; Efflux pump mplx: 0.1; Mot1-301 SUMO: 61.7; PLA2 counter: 52.1*

Results for O=C(Nc1nc(-c2cccc([N+](=O)[O-])c2)cs1)c1cccc([N+](=O)[O-])c1C(=O)O ?
AI-2 QS mod: 7.7; V-ATPase pH: 2.5; ATG4B inhibitor: 79.2*; Efflux pump mplx: 0.0; Mot1-301 SUMO: 181.4; PLA2 counter: 81.9*

What do the screens show for `CCOc1ccccc1NC(=O)c1ccc(Cl)c(NC(=O)CC(c2ccccc2)c2ccccc2)c1`?
AI-2 QS mod: 17.1; V-ATPase pH: -1.3; ATG4B inhibitor: -6.4; Efflux pump mplx: 0.2; Mot1-301 SUMO: 2.0

How did Brc1ccc(-c2nnc3n2C2(CCCC2)Cc2ccccc2-3)o1 do in these assays?
AI-2 QS mod: 22.2; V-ATPase pH: 0.1; ATG4B inhibitor: 52.5*; Efflux pump mplx: 0.0; Mot1-301 SUMO: -3.1; PLA2 counter: 63.2*

Results for CCC(C)c1ccc(C(C)NC(=S)NCc2ccc(F)cc2)cc1 (configuration not stated) ?
AI-2 QS mod: -1.8; V-ATPase pH: -2.8; ATG4B inhibitor: 63.0*; Efflux pump mplx: 0.1; Mot1-301 SUMO: 15.3; PLA2 counter: 77.6*

How did OC(CN1c2ccccc2Sc2ccccc21)Cn1nnc2ccccc21 (configuration not stated) do in these assays?
AI-2 QS mod: 4.6; V-ATPase pH: -1.7; ATG4B inhibitor: 44.4*; Efflux pump mplx: -0.1; Mot1-301 SUMO: 16.6; PLA2 counter: 64.9*

What do the screens show for `O=C(O)c1cc([N+](=O)[O-])ccc1NCc1ccccn1`?
V-ATPase pH: 0.1; ATG4B inhibitor: -2.3; Efflux pump mplx: 0.1; Mot1-301 SUMO: -5.0

Results for C#CCNCCS(=O)(=O)N(Cc1ccc(Br)cc1)[C@@H](C)C(=O)O ?
V-ATPase pH: -1.9; Efflux pump mplx: -0.3

How did Cc1ccc(S(=O)(=O)N(CC(=O)Nc2cccc([N+](=O)[O-])c2)C2CCCCC2)cc1 do in these assays?
AI-2 QS mod: 35.4; V-ATPase pH: -2.6; ATG4B inhibitor: 44.7*; Efflux pump mplx: 0.0; Mot1-301 SUMO: 220.0; PLA2 counter: 51.4*

What do the screens show for `CCCC(=O)NC(=S)Nc1cccc(Cl)c1N1CCCCC1`?
AI-2 QS mod: 8.5; V-ATPase pH: 2.1; ATG4B inhibitor: 41.1*; Efflux pump mplx: 0.1; Mot1-301 SUMO: 5.5; ATG4B confirm: 56.0*; PLA2 counter: 36.9

Results for O=C1c2ccccc2C(=O)N1c1nc(-c2cccs2)cs1 ?
AI-2 QS mod: 25.2; V-ATPase pH: 1.6; ATG4B inhibitor: 58.9*; Efflux pump mplx: 0.2; Mot1-301 SUMO: 163.8; PLA2 counter: 63.5*

What do the screens show for `COc1ccc(C2=CC3=C(Br)C(=O)C(C)(OC(=O)c4ccc(Cl)nc4)C(=O)C3=CO2)cc1` (configuration not stated)?
AI-2 QS mod: -0.6; ATG4B inhibitor: 66.5*; Efflux pump mplx: 0.0; Mot1-301 SUMO: 55.2; PLA2 counter: 58.7*

How did C[C@H]1[C@@H](OC(=O)CCC(=O)O)O[C@@H]2OC3(C)CC[C@H]4[C@H](C)CC[C@@H]1[C@@]24OO3 do in these assays?
AI-2 QS mod: 41.9; Efflux pump mplx: 0.0; Mot1-301 SUMO: 141.2

How did CCN(CC)C1CCN(C(=O)CCn2nnnc2CN2CCOCC2)C1 (configuration not stated) do in these assays?
AI-2 QS mod: 10.9; V-ATPase pH: -1.0; ATG4B inhibitor: 10.2; Efflux pump mplx: 0.1; Mot1-301 SUMO: -4.1

How did Cc1cccc(NC(=O)COC(=O)c2ccccc2-c2nc3ccccc3s2)c1C do in these assays?
AI-2 QS mod: 4.9; V-ATPase pH: -0.5; ATG4B inhibitor: 48.1*; Efflux pump mplx: 0.2; Mot1-301 SUMO: -7.9; PLA2 counter: 51.2*

Results for O=C(CCc1nc(-c2cccs2)no1)NCc1ccc(F)cc1Cl ?
AI-2 QS mod: 33.0; V-ATPase pH: -0.7; ATG4B inhibitor: 43.0*; Efflux pump mplx: -0.6; Mot1-301 SUMO: 1.8; PLA2 counter: 53.9*

Results for CCCNC(=S)N1CCN(c2nc(C)nc3sc4c(c23)CCCC4)CC1 ?
AI-2 QS mod: 12.0; V-ATPase pH: 3.2; ATG4B inhibitor: 48.5*; Efflux pump mplx: 0.1; Mot1-301 SUMO: 19.4; PLA2 counter: 77.8*

Results for CCCc1ccc(C(C)NC(=S)NCc2ccc(F)cc2)cc1 (configuration not stated) ?
AI-2 QS mod: -12.5; V-ATPase pH: -1.9; ATG4B inhibitor: 59.0*; Efflux pump mplx: -0.1; Mot1-301 SUMO: 25.1; PLA2 counter: 70.2*

What do the screens show for `CC(C)c1ccccc1OCC(=O)NC1CCCc2ccccc21` (configuration not stated)?
AI-2 QS mod: 25.3; V-ATPase pH: -4.7; ATG4B inhibitor: 47.8*; Efflux pump mplx: -0.2; Mot1-301 SUMO: 6.2; ATG4B confirm: 65.2*; PLA2 counter: 44.7

What do the screens show for `CCCN1CCC(NC(=O)Cc2cccc(C)c2)CC1`?
AI-2 QS mod: 14.3; V-ATPase pH: 2.1; ATG4B inhibitor: 5.8; Efflux pump mplx: 0.0; Mot1-301 SUMO: -20.4

Results for O=C(Cn1cnc2ccccc2c1=O)Nc1nc2ccccc2s1 ?
AI-2 QS mod: -23.5; V-ATPase pH: 0.1; ATG4B inhibitor: -0.9; Efflux pump mplx: 0.0; Mot1-301 SUMO: 3.5

What do the screens show for `Cc1sc2ncnc(SCC(=O)NC3CC3)c2c1C`?
AI-2 QS mod: -23.3; V-ATPase pH: 2.4; ATG4B inhibitor: 3.6; Efflux pump mplx: -0.1; Mot1-301 SUMO: -2.3

What do the screens show for `Cc1cccc(N2CCN(C(=S)NCc3ccco3)CC2)c1C`?
AI-2 QS mod: 1.6; V-ATPase pH: 3.5; ATG4B inhibitor: 45.9*; Efflux pump mplx: 0.1; Mot1-301 SUMO: 42.3; PLA2 counter: 4.0

What do the screens show for `COc1cc(C=C2NC(=O)NC2=O)ccc1O`?
V-ATPase pH: -1.5
